Screening results: PubChem, several laboratories
CR mimetic SO = yeast age-related superoxide inhibition as caloric restriction mimetic; S. cerevisiae aged cells, superoxide DHE fluorescence; active compounds read low; superoxide response (% of plate mean), % at 10 µM; hit rate 0.18% among 330,000; AID 2690;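 active means superoxide response under a set limit, about three screen SD below normal, cut at about 65% in these data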;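 further: yeast aged for seven days with compound at 30 °C before DHE staining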
HIF act = HIF pathway transcriptional activation. hit rate 0.32% among 300,000. AID 1910. activation, % at 7.5 µM (by protocol). U2OS HRE-luciferase reporter, luminescence; normalized: DMSO 0%, desferrioxamine 100%;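 active means mean activation of at least 10% of the iron chelator positive control signal, with at least half of replicates also reaching 10%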
HGIII-sPLA2 inh = Inhibits HGIII-sPLA2 liposome hydrolysis, primary screen. Q9NZ20. QFRET BODIPY PC-A2 liposome hydrolysis, fluorescence. inhibition, % at 12.2 µM. hit rate 0.56% among 370,000;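 active means inhibition above mean plus 3 SD of compounds lying within the high and low control bounds, cut at about 19% in these data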
PLC-gamma1 inh = blocks human PLC-gamma1 enzyme activity | P19174 | purified PLC-gamma1, fluorogenic substrate, fluorescence | inhibition, % at 12.2 µM | hit rate 0.84% among 370,000 | AID 720700; in the data active means inhibition above about 9.5%
AHR activator = activators of human aryl hydrocarbon receptor; AHR-responsive luciferase reporter cells, luminescence; activation, % at 5 µM; hit rate 2.5% among 320,000; in the data active means activation above about 47%
PLC-beta3 inh = inhibitors of human phospholipase C beta3; Q01970; Purified PLC-beta3, fluorogenic substrate, fluorescence; inhibition, % at 12.2 µM; hit rate 0.18% among 370,000; AID 720704; in the data active means inhibition above about 11%
sPLA2 confirm = human GIII-sPLA2 inhibition, confirmation; inhibition, % at 12.2 µM; AID 743280; hit rate 34% among 2,000; shares compounds with HGIII-sPLA2 inh; recombinant hGIII-sPLA2, BODIPY PC-A2 QFRET fluorescence;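 active means mean inhibition across triplicates above the hit cutoff set in the earlier primary screen, cut at about 19% in these data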
BODIPY interf = 535nm fluorescence interference, HGIII-sPLA2 counter-screen; shares compounds with HGIII-sPLA2 inh; BODIPY FL product fluorescence interference, QFRET; inhibition, % at 12.2 µM; hit rate 8.5% among 2,000; AID 743282;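 active means average inhibition above the solvent-only control mean plus 3 SD, cut at about 6% in these data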
535nm interf DR = 535nm optical interference dose response, HGIII-sPLA2 counter-screen. shares compounds with HGIII-sPLA2 inh. IC50, µM. BODIPY FL product fluorescence interference, cell-free. 240 tested, under 10 active;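 active means IC50 at or below 10 µM; inactive means IC50 above 10 µM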
Large screens that a line does not name were inactive (follow-up assays come after a bar, where shown); ! = a repeat was not active. Sampled rows, rich in hits. Any-hit rate of the full collection: about 3.9%.

CC(=O)N(CCc1cccc(C)c1)Cc1cc2ccc(C)cc2[nH]c1=O	none
O=C(Cn1c(-c2cncs2)nc2ccccc21)N1CCOCC1	none (no result: CR mimetic SO, HIF act, AHR activator)
CCCN1CCCCC(NC(=O)c2ccc(Cl)cc2Cl)C1=O (stereo not given)	none (no result: CR mimetic SO, HIF act, AHR activator)
CCCCOc1ccc(CSC(=N)N)cc1Cl	HGIII-sPLA2 inh 54 | sPLA2 confirm 32 | BODIPY interf inactive | 535nm interf DR inactive
COc1ccc(CN2CCc3c([nH]c4ccccc34)C2)cc1Br	HGIII-sPLA2 inh 27 | sPLA2 confirm inactive | BODIPY interf inactive
Nc1ccc(C(=O)N/N=C\c2cc(N=Nc3cccc4ccccc34)ccc2O)cc1	HIF act 14, HGIII-sPLA2 inh 34 | sPLA2 confirm 38 | BODIPY interf 8.2
COCCCNC(=S)NNC(=S)NCCCOC	HGIII-sPLA2 inh 22 | sPLA2 confirm inactive | BODIPY interf inactive
O=C(O)CCCNC(=O)C(c1ccccc1)c1ccccc1	HGIII-sPLA2 inh 20.9! | sPLA2 confirm inactive | BODIPY interf inactive
CCOc1ccc(NC(=O)COC(=O)C23CC4CC(CC(C4)C2)C3)c([N+](=O)[O-])c1	HGIII-sPLA2 inh 21 | sPLA2 confirm inactive | BODIPY interf inactive
Cc1ccc2c(c1)c1c3n2CCN(CCC#N)C3CCC1 (stereo not given)	none (no result: CR mimetic SO, HIF act, AHR activator)
COc1ccc(CC(=O)N2CCN(C(=O)c3ccc4nc(C)n(C5CCCC5)c4c3)CC2)cc1	none (no result: CR mimetic SO, HIF act, AHR activator)
C=CCN1C(=O)[C@@H](CC(=O)NCc2ccc(C)o2)[C@]2(C(=O)OCC)CCCCC/C=C/12	none (no result: CR mimetic SO, HIF act, AHR activator)
CCC(C)c1ccccc1OCCOCCN1CCCC1 (stereo not given)	HGIII-sPLA2 inh 20 | sPLA2 confirm inactive | BODIPY interf inactive
NC(Cc1ccc(C(F)(F)F)cc1)c1csc(Nc2nncc3ccccc23)n1 (stereo not given)	HGIII-sPLA2 inh 20.9 (no result: CR mimetic SO, HIF act, AHR activator) | sPLA2 confirm inactive | BODIPY interf inactive
COc1ccc2cc(C(=O)N/N=C/c3sc4ccccc4c3O)ccc2c1	HGIII-sPLA2 inh 21 | sPLA2 confirm inactive | BODIPY interf inactive
CC(C)(C)C(=O)C[n+]1ccc(C(N)=O)cc1	HGIII-sPLA2 inh 26 | sPLA2 confirm inactive | BODIPY interf inactive
CC12CN3CC(C)(CN(C1)C3c1ccc3c(c1)OCO3)C2=O (stereo not given)	none (no result: CR mimetic SO, AHR activator)
O=C1[C@H]2[C@@H](c3ccccc3)N[C@]3(CCCN(CC4CCCCC4)C3=O)[C@H]2C(=O)N1Cc1ccccc1	none (no result: CR mimetic SO, HIF act, AHR activator)
CCS(=O)(=O)Nc1ccc2c(c1)C(=O)N(C)[C@@H]1CC[C@H](CC(=O)N[C@@H]3CCN(Cc4ccccc4)C3)O[C@H]1CO2	HGIII-sPLA2 inh 20 (no result: CR mimetic SO, HIF act, AHR activator) | sPLA2 confirm inactive | BODIPY interf inactive
CC1(C)Cc2nc3sc(C(=O)NCCCO)c(N)c3cc2CO1	HGIII-sPLA2 inh 21 | sPLA2 confirm inactive | BODIPY interf inactive
Cc1ccc(S(=O)(=O)N2c3ccc(F)cc3C[C@H]2CSc2ccccc2)cc1	none (no result: CR mimetic SO, HIF act, AHR activator)
COc1ccc(-c2cc(C(F)(F)F)nc(SCC(=O)NCc3cnn(C)c3C)n2)cc1OC	HGIII-sPLA2 inh 24 | sPLA2 confirm inactive | BODIPY interf inactive
COc1cc2c(cc1NC(=O)Nc1cccc(C)c1)oc1ccccc12	none
O=C(N/N=C/c1c(O)ccc2ccccc12)c1ccc(CO)nc1	HIF act 34, HGIII-sPLA2 inh 25 | sPLA2 confirm inactive | BODIPY interf inactive
COC(=O)c1cc(CSc2nc3ccccc3c(=O)n2C)oc1C	none
O=C(NC(=S)Nc1ccc(S(=O)(=O)N2CCCCC2)cc1)c1cccs1	HGIII-sPLA2 inh 19 (no result: HIF act) | sPLA2 confirm 19 | BODIPY interf inactive
C=CCNS(=O)(=O)c1ccc(OCC(=O)OC)cc1	HGIII-sPLA2 inh 23.9 | sPLA2 confirm inactive | BODIPY interf inactive
O=C(NNC(=S)NC1CCCCC1)c1ccccc1O	HGIII-sPLA2 inh 44 | sPLA2 confirm 44 | BODIPY interf inactive | 535nm interf DR inactive
O=C(c1ccccc1OCc1ccccc1)N(Cc1ccccn1)CC1CCCO1 (stereo not given)	none (no result: CR mimetic SO, HIF act, AHR activator)
COc1cc(NC(=O)COc2ccc(-n3ccnc3)cc2)cc(OC)c1	none
COc1ccc(C(=O)NCC(=O)N=Nc2c(O)n(Cc3ccccc3)c3ccccc23)cc1OC	none
CC(=O)Nc1ccc2c(c1)ncn2C1CCCCC1	none
O=C(NNc1nc2cc3c(cc2s1)OCO3)c1ccc(F)cc1	HGIII-sPLA2 inh 23, AHR activator 60 | sPLA2 confirm 38 | BODIPY interf inactive | 535nm interf DR inactive
Cc1cccc(NC(=S)NC(=O)C2CC2)c1	none (no result: HGIII-sPLA2 inh, PLC-gamma1 inh, PLC-beta3 inh)
O=C(NC1CCCC1)c1cc(-c2ccc(Cl)cc2)on1	HGIII-sPLA2 inh 19 | sPLA2 confirm inactive | BODIPY interf inactive
